Neddylation inh – inhibitors of cullin neddylation, primary screen, biochemical, TR-FRET, uHTS, NAE and Ubc12; NEDD8-conjugating enzyme Ubc12 (Homo sapiens) + NEDD8-activating enzyme E1 regulatory …; inhibition, % at 25 µM; 0.58% of 360,000 active; AID 651699, 2012; in the data active = inhibition above about 36%
SUMO1-SIM PPI – modulators of SUMO1 protein-protein interactions, primary screen, biochemical, uHTS | Small ubiquitin-related modifier 1 (Homo sapiens), P63165 | SUMO1 binding to a labelled peptide, TR-FRET, 1 h | inhibition, % at 20 µM | 0.33% of 360,000 active; in the data active = inhibition above about 37%
ATG4B inh – ATG4B protease inhibitors, primary screen, biochemical, fluorescence, uHTS | ATG4B cleavage of LC3-PLA2, NBD-HPC fluorescence, 1 h | AID 504462, 2011 | 0.51% of 340,000 active | inhibition, % at 8.33 µM; in the data active = inhibition above about 40%
Target sequence (Q9Y4P1 whole entry, looked up): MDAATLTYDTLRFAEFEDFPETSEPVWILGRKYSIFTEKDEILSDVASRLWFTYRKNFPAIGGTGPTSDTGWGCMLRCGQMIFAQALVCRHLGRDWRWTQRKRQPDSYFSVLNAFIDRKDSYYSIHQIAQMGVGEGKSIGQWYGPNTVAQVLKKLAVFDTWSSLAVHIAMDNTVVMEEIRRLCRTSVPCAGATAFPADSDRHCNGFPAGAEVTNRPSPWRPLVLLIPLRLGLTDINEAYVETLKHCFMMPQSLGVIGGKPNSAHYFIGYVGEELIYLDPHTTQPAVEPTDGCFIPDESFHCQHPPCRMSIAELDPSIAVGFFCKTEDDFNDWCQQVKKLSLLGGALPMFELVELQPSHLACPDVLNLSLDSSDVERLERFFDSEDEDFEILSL
Rin1 Abl inh – inhibitors of Rin1-Abl protein binding, primary screen, biochemical, TR-FRET; Tyrosine-protein kinase ABL1 (Homo sapiens) + Ras and Rab interactor 1 (Homo sapiens), …; inhibition, % at 7.35 µM; 0.4% of 360,000 active; in the data active = inhibition above about 5%, passing the limit was not always enough
PLA2 ctr – PLA2 enzyme inhibition, counter-screen for ATG4B inhibitor project, biochemical, single concentration, uHTS hits. inhibition, % at 8.33 µM. shares compounds with ATG4B inh. 66% of 1,600 active. purified PLA2, NBD-C6-HPC fluorescence, 45 min; in the data active = inhibition above about 50%
Each line names hits and unclear results; the compound was inactive in the other large screens (follow-up assays come after a bar, where shown). Compounds with a hit are over-represented: about 1.7% of the library has one in this group of screens.

CC(C)O/C(=N/S(=O)(=O)c1ccc(Cl)cc1)c1ccccc1	none
CCC(C(=O)O)N1C(=O)/C(=C/C(C)=C/c2ccccc2)SC1=S (centres undefined)	ATG4B inh 80 | PLA2 ctr 83
CON(C)C(=O)CC(CN(Cc1ccccc1)C(=O)OC(C)(C)C)c1ccc(Cl)cc1 (centres undefined)	ATG4B inh 53 | PLA2 ctr 79
Cc1ccc(NC(=O)C2C3C=CC(O3)C2C(=O)O)c(C)c1 (centres undefined)	none
CCCCC1=CC2=CC(=O)C(C)(OC(=O)CCc3ccccc3)C(=O)C2=CO1 (centres undefined)	ATG4B inh 42 | PLA2 ctr 69
O=C(CCNC(=O)c1ccccc1Cl)Nc1ccc(S(=O)(=O)N2CCOCC2)cc1	none (no result: ATG4B inh)
O=C(Nc1nc(-c2ccco2)c(-c2ccco2)s1)c1c(F)cccc1Cl	ATG4B inh 64 | PLA2 ctr 79
O=[N+]([O-])c1ccc(NN=CC2CCCCCC2)c([N+](=O)[O-])c1	none (no result: ATG4B inh, Rin1 Abl inh)
COc1c(Cl)cc(Cl)cc1CNc1ccc(S(N)(=O)=O)cc1	ATG4B inh 81.7 | PLA2 ctr 85.2
O=C(N[C@H](Cc1ccc(Cl)cc1)C(=O)O)OCC1c2ccccc2-c2ccccc21	ATG4B inh 78 | PLA2 ctr 86
Cc1ccc2nc(Cl)c(/C=N/NC(=O)[C@H]3C[C@@H]3c3ccccc3)cc2c1	SUMO1-SIM PPI 40
Cc1ccc(-c2cc(-c3ccccc3Cl)[nH]n2)c(O)c1	ATG4B inh 68 | PLA2 ctr 77
O=C(Cc1cn(Cc2cccc(Cl)c2)c2ccccc12)N1CCCCCC1	ATG4B inh 50 | PLA2 ctr inactive
COc1ccc(C)cc1S(=O)(=O)N(CC(=O)Nc1cccc([N+](=O)[O-])c1)c1ccc(C)c(C)c1	ATG4B inh 88 | PLA2 ctr 90
O=C(Nc1ccc(F)cc1)C(c1cccc(F)c1)N1CCN(c2ccncc2)CC1 (centres undefined)	none (no result: ATG4B inh, Rin1 Abl inh)
COc1ccc(N=Nc2c(N)nn(C)c2N)cc1	none
Cc1ccccc1-c1cc(-c2ccccc2O)n[nH]1	ATG4B inh 58 | PLA2 ctr 65
COc1ccc(C2C(C(C)=O)=C(C)Nc3ncnn32)cc1 (centres undefined)	none
CC(C)(C)c1ccc(C2CC2C(=O)N/N=C\c2cc3ccccc3nc2Cl)cc1 (centres undefined)	none
CC1CCc2sc(NC(=O)c3ccc(N4C(=O)CCC4=O)cc3)c(C(N)=O)c2C1 (centres undefined)	Neddylation inh 43
O=C(O)c1ccc(CSc2nc3ccccc3c(=O)n2-c2ccccc2)cc1	ATG4B inh 41 | PLA2 ctr 59
CCCCC1Cc2[nH]c(=S)[nH]c(=O)c2C(C(C)C)O1 (centres undefined)	none (no result: ATG4B inh, Rin1 Abl inh)
Oc1ccccc1C1SC(c2ccccc2O)SC(c2ccccc2O)S1 (centres undefined)	ATG4B inh 63 | PLA2 ctr inactive
CCN1C[C@@H]2[C@@H]3C(=O)N(Cc4ccccc4)C(=O)[C@@H]3[C@](C)(C1=O)N2C(=O)c1ccc(Cl)cc1	none
CSCCC(c1nc2ccccc2[nH]1)n1c(=O)c(-c2cc3ccccc3[nH]2)nc2ccccc21 (centres undefined)	none (not shown: Neddylation inh, ATG4B inh, Rin1 Abl inh)
Nc1ccn([C@@H]2O[C@H](CNCc3cnc(N4CCOCC4)nc3)[C@@H](O)[C@H]2O)c(=O)n1	none (no result: ATG4B inh)
CCc1nc2c(OCCC3CCCCC3)cccn2c1N(C)C(=O)C(C)C	none (no result: ATG4B inh)
CC(=O)c1cccc(NC(=O)C2C3C=CC(C3=C(c3ccccc3)c3ccccc3)C2C(=O)O)c1 (centres undefined)	ATG4B inh 79 | PLA2 ctr 90
Cc1nc(S/C(=C\c2ccc(OCc3ccccc3Cl)cc2)C(=O)O)n[nH]1	ATG4B inh 94 | PLA2 ctr 83
CCN(Cc1ccc2c(c1)OCO2)C(=O)CSc1nc(C)nc2sc(C)c(C)c12	ATG4B inh 58 | PLA2 ctr 75
COC(=O)[C@]12CCCCC=C1N(CCc1ccc(OC)c(OC)c1)C(=O)[C@H](CC(=O)NCc1ccc(C)o1)C2	none (no result: ATG4B inh, Rin1 Abl inh)
Cc1ccc(C2CC(C(F)F)n3ncc(C(=O)Nc4cnn(Cc5ccccc5C)c4)c3N2)cc1 (centres undefined)	ATG4B inh 53.7 | PLA2 ctr 71.3

Assay outcomes from PubChem.
